Legend:
[1] = target: MAP/microtubule affinity-regulating kinase 3 (Homo sapiens) (UniProt P27448); details: at 1 µM;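 also: reported values are averaged percent inhibition of MARK3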
[2] = target: T1, MAP/microtubule affinity-regulating kinase 4 (Homo sapiens) (UniProt Q96L34); details: at 0.1 µM
T1 sequence (whole entry): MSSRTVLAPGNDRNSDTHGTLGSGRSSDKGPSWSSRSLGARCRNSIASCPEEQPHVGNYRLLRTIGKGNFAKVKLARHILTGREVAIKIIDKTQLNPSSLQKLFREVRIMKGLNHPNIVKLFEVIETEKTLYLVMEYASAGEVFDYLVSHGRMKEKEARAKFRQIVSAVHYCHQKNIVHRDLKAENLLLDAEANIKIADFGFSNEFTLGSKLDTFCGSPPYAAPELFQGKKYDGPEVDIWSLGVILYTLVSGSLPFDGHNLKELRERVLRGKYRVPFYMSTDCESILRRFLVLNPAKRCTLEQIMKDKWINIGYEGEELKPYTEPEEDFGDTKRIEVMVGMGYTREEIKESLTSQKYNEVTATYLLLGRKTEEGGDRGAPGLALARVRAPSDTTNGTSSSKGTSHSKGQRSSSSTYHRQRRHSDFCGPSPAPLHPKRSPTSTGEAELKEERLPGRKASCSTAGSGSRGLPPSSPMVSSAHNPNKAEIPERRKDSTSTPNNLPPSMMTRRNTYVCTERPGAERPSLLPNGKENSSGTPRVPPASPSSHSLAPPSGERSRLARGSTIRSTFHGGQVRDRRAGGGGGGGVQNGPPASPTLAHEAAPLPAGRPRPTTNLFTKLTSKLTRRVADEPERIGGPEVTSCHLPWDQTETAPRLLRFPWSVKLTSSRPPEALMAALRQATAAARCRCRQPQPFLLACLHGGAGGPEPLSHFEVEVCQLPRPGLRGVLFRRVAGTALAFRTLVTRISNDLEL

[3] = target: T1, MAP/microtubule affinity-regulating kinase 4 (Homo sapiens); details: at 1 µM
[4] = target: Maternal embryonic leucine zipper kinase (Homo sapiens) (UniProt Q14680); details: at 0.1 µM
[5] = target: Maternal embryonic leucine zipper kinase (Homo sapiens) (UniProt Q14680); details: at 1 µM
[6] = target: MAP kinase-interacting serine/threonine-protein kinase 1 (Homo sapiens) (UniProt Q9BUB5); details: at 0.1 µM
[7] = target: MAP kinase-interacting serine/threonine-protein kinase 1 (Homo sapiens) (UniProt Q9BUB5); details: at 1 µM
[8] = target: MAP kinase-interacting serine/threonine-protein kinase 2 (Homo sapiens) (UniProt Q9HBH9); details: at 0.1 µM
[9] = target: MAP kinase-interacting serine/threonine-protein kinase 2 (Homo sapiens) (UniProt Q9HBH9); details: at 1 µM
[10] = target: Serine/threonine-protein kinase MARK2 (Homo sapiens) (UniProt Q7KZI7); details: at 0.1 µM
[11] = target: Serine/threonine-protein kinase MARK2 (Homo sapiens) (UniProt Q7KZI7); details: at 1 µM
[12] = target: PAS domain-containing serine/threonine-protein kinase (Homo sapiens) (UniProt Q96RG2); details: at 0.1 µM
[13] = target: PAS domain-containing serine/threonine-protein kinase (Homo sapiens) (UniProt Q96RG2); details: at 1 µM
[14] = target: Phosphorylase b kinase gamma catalytic chain, skeletal muscle/heart isoform (Homo sapiens) (UniProt Q16816); details: at 0.1 µM
[15] = target: Phosphorylase b kinase gamma catalytic chain, skeletal muscle/heart isoform (Homo sapiens) (UniProt Q16816); details: at 1 µM
[16] = target: T2, Phosphorylase b kinase gamma catalytic chain, liver/testis isoform (Homo sapiens) (UniProt P15735); details: at 0.1 µM
T2 sequence (whole entry): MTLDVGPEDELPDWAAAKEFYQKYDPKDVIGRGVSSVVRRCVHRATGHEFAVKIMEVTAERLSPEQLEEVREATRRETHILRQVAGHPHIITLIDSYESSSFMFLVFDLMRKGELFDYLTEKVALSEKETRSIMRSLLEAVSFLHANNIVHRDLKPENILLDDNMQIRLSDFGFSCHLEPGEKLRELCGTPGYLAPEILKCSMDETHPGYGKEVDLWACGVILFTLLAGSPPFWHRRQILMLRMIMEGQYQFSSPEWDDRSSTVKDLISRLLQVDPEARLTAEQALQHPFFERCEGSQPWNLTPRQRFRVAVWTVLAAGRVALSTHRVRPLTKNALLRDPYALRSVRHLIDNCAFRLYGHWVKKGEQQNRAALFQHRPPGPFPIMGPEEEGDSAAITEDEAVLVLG

[17] = target: T2, Phosphorylase b kinase gamma catalytic chain, liver/testis isoform (Homo sapiens); details: at 1 µM
[18] = target: Serine/threonine-protein kinase pim-1 (Homo sapiens) (UniProt P11309); details: at 0.1 µM
[19] = target: Serine/threonine-protein kinase pim-1 (Homo sapiens) (UniProt P11309); details: at 1 µM
[20] = target: Serine/threonine-protein kinase pim-2 (Homo sapiens) (UniProt Q9P1W9); details: at 0.1 µM;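 also: reported value is the mean percent inhibition of PIM2, measured in the GSK PKIS kinase inhibitor set screen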
Serine/threonine-protein kinase pim-2 (Homo sapiens), sequence (Q9P1W9 whole entry, looked up): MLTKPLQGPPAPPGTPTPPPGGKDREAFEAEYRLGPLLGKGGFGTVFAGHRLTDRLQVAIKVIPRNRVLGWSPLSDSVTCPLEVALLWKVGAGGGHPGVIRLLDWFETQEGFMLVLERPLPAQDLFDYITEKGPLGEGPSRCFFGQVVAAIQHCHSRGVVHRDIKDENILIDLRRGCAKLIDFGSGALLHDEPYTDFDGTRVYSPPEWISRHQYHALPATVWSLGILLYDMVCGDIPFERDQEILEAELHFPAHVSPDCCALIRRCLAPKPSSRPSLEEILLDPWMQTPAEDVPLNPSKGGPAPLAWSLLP

MAP kinase-interacting serine/threonine-protein kinase 2 (Homo sapiens), sequence (Q9HBH9 whole entry, looked up): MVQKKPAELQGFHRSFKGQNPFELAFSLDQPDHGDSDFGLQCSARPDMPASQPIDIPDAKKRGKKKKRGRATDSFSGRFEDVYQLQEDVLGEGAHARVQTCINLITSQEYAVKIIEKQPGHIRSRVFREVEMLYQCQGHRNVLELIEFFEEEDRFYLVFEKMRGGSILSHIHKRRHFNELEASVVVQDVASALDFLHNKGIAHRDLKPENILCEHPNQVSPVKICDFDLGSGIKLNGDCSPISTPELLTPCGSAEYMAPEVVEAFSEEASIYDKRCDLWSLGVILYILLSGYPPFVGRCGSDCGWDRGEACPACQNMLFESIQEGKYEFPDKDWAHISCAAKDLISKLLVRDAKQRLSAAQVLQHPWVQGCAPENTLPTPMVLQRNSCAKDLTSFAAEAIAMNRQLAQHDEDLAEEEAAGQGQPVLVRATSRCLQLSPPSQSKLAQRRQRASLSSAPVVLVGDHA
MAP/microtubule affinity-regulating kinase 3 (Homo sapiens), sequence (P27448 whole entry, looked up): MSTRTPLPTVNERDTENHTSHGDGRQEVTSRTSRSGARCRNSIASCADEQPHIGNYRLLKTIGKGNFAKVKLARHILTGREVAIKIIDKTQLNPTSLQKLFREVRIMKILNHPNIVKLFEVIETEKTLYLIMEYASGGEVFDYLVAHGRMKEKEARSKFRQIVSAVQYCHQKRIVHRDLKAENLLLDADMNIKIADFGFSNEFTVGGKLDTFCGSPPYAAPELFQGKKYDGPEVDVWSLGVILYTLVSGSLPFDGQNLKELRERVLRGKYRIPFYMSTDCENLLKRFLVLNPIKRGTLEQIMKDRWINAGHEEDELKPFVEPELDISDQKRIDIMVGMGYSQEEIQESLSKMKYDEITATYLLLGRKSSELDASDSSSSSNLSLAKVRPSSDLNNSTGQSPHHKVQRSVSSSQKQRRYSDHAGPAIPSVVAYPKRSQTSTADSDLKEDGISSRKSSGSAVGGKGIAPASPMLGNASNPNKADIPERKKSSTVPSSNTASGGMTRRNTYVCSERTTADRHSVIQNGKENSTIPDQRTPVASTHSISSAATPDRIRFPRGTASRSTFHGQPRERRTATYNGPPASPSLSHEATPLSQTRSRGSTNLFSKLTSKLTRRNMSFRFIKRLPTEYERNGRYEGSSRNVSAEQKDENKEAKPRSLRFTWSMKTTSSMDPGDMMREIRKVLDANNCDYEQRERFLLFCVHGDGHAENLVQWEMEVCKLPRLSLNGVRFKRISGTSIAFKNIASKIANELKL
Phosphorylase b kinase gamma catalytic chain, skeletal muscle/heart isoform (Homo sapiens), sequence (Q16816 whole entry, looked up, canonical isoform): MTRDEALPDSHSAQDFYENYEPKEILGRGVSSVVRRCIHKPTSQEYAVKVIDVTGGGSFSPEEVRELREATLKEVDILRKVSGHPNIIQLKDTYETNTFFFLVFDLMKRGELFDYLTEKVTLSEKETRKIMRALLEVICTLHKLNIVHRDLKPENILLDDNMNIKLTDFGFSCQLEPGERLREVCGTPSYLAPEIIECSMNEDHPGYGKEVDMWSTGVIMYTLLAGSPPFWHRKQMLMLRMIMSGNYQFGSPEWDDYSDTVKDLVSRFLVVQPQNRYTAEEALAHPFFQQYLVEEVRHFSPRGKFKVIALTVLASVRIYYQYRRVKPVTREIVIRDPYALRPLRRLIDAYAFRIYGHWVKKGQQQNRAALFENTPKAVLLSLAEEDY
Serine/threonine-protein kinase pim-1 (Homo sapiens), sequence (P11309 whole entry, looked up): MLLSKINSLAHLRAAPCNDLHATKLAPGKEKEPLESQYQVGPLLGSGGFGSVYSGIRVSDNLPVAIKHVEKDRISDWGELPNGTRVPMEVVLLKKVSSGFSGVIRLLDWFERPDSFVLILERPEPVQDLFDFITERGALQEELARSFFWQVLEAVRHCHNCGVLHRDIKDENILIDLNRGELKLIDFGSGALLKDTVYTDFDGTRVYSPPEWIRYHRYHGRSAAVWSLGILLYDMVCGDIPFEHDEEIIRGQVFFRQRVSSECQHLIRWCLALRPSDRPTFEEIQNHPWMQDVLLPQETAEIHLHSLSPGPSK
PAS domain-containing serine/threonine-protein kinase (Homo sapiens), sequence (Q96RG2 whole entry, the tested form may be a part, canonical isoform): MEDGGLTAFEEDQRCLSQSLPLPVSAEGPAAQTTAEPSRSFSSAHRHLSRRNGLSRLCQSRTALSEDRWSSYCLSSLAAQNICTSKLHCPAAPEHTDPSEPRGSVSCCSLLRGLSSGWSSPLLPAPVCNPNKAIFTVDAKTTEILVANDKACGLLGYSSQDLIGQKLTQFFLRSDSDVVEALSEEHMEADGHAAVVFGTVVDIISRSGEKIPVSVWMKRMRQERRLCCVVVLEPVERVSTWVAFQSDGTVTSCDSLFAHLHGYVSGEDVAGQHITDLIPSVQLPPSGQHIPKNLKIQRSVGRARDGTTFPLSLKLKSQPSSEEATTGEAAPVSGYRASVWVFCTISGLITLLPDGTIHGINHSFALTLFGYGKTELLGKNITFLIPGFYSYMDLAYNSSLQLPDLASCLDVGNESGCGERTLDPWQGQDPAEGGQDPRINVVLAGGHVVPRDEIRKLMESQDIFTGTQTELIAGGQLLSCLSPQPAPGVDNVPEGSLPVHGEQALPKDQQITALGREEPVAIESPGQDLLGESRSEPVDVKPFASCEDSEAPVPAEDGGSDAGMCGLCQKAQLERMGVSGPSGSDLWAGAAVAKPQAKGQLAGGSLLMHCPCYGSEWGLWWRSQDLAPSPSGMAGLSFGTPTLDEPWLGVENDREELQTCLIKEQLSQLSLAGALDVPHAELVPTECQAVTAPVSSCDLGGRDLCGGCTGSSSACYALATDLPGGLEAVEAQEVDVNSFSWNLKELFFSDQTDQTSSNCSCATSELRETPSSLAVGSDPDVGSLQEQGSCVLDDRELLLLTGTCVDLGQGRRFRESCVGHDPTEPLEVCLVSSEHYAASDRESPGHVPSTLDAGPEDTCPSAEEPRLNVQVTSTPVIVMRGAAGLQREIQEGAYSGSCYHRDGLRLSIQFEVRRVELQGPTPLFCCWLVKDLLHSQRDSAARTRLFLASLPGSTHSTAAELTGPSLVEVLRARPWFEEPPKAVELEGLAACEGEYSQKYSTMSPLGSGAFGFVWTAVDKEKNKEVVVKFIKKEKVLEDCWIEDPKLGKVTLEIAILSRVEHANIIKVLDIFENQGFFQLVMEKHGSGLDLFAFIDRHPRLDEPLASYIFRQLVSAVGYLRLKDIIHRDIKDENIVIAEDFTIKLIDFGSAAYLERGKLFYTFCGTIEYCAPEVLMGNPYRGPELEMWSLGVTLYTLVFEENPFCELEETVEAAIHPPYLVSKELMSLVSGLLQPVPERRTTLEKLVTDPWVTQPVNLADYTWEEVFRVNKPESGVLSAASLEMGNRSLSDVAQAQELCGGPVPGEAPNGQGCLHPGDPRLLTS
Serine/threonine-protein kinase MARK2 (Homo sapiens), sequence (Q7KZI7 whole entry, the tested form may be a part): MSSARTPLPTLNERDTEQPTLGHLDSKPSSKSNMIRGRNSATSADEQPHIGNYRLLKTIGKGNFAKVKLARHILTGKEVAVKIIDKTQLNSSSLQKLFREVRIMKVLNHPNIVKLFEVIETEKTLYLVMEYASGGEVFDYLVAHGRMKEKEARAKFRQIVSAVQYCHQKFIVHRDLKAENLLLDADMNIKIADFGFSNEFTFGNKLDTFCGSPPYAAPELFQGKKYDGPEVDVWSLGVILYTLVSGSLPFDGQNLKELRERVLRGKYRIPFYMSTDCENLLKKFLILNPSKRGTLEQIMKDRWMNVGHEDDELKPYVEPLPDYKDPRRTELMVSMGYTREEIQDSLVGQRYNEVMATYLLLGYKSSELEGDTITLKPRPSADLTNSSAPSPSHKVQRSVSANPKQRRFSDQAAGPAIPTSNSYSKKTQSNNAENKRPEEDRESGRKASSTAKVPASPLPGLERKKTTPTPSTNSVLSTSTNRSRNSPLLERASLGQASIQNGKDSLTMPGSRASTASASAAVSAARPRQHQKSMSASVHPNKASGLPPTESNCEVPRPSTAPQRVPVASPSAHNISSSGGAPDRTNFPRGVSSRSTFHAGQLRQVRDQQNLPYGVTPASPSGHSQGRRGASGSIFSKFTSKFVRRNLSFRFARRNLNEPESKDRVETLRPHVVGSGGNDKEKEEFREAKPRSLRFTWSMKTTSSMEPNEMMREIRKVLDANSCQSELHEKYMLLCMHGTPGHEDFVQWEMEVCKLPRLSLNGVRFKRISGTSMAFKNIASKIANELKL
MAP kinase-interacting serine/threonine-protein kinase 1 (Homo sapiens), sequence (Q9BUB5 whole entry, looked up): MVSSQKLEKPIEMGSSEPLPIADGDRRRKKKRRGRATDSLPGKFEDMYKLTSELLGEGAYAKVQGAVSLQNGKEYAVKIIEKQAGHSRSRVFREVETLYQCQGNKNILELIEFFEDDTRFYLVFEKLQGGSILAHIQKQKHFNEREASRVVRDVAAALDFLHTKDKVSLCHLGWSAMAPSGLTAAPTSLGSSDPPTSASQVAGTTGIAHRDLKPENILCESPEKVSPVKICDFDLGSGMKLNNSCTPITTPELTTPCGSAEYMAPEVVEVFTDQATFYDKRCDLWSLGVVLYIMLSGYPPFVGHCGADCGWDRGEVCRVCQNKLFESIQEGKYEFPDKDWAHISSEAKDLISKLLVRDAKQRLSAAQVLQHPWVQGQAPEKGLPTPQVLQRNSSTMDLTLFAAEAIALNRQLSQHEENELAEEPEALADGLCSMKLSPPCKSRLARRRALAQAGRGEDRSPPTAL

Structure (SMILES)	inhibition [1] [%]	inhibition [2] [%]	inhibition [3] [%]	inhibition [4] [%]	inhibition [5] [%]	inhibition [6] [%]	inhibition [7] [%]	inhibition [8] [%]	inhibition [9] [%]	inhibition [10] [%]	inhibition [11] [%]	inhibition [12] [%]	inhibition [13] [%]	inhibition [14] [%]	inhibition [15] [%]	inhibition [16] [%]	inhibition [17] [%]	inhibition [18] [%]	inhibition [19] [%]	inhibition [20] [%]
CC1=C(C(=O)Nc2ccc3[nH]ncc3c2)C(c2ccc(F)cc2)NC(=O)N1 (stereo not given)	8.67	0.77	4.62	2.13	6.05	2.34	46.2	3.85	65.3	-0.93	3.63	-0.71	-0.21	4.98	4.43	0.63	2.08	0.13	-0.04	-0.16
CC1=C(C(=O)Nc2ccc3[nH]ncc3c2)C(c2ccc(Cl)c(Cl)c2)CC(=O)N1 (stereo not given)	9.26	-0.78	3.04	-0.28	5.33	2.25	5.99	0.25	1.48	-0.78	3.36	-0.49	-1.74	1.04	2.45	2.86	-0.26	-0.12	0.22	0.05
CC(C)=Cc1cccc2c1/C(=N/Nc1ccc(S(N)(=O)=O)cc1)C(=O)N2	20.6	1.89	20	0.98	25.6	0.23	7.18	1.9	4.65	1.87	14.2	0.93	1.77	0.64	26.6	1.74	8.45	1.05	1.77	0.72
CS(=O)(=O)CCNCc1nc(-c2ccc3ncnc(Nc4ccc(F)c(Cl)c4)c3c2)cs1	-1.39	-0.14	0.31	-1.18	3.48	10.6	50.4	13.4	55.7	-0.48	0.61	1	0.68	1.09	4.69	3.04	3.64	1.43	9.19	-0.24
Cc1cc(O)cc(C)c1/C=C/c1cncc(-c2nn[nH]n2)c1	5.96	2.37	3.69	4.83	8.68	20.6	65.3	22.6	63.8	0.37	3.29	-0.17	-1.14	6.07	4.92	4.78	2.82	0.66	1.59	-3.3
CC(=O)Nc1cccc(C#Cc2cncnc2Nc2ccc(OCc3cccc(F)c3)c(Cl)c2)n1	3.05	0.52	0.84	-2.29	-2.61	0.9	18.7	3.48	14.3	1.78	-0.36	1.79	6.21	1.84	3.66	0.59	6.86	1.5	0.89	0.58
COc1ccc(-c2coc3ncnc(N)c23)cc1	-0.28	3.62	2.28	4.21	5.33	2.45	4.3	0.67	0.83	0.91	2.28	-0.15	-1.42	3.44	6.53	4.41	2.09	1.29	1.42	0.43
CCn1c(-c2nonc2N)nc2ccncc21	1.4	1.33	2.78	-0.81	2.39	1.17	3.2	0.41	3.51	-1.74	1.6	0.79	0.01	1.54	2.74	2.66	-0.15	-0.28	-0.66	0.35
COc1cc(C)c(NC(=O)CN(C)C)cc1Nc1nc(Nc2cccc(F)c2C(N)=O)c2cc[nH]c2n1	0.73	-0.67	0.75	2.85	18.1	1.46	0.39	0.92	1.25	-2	-0.1	-0.35	-3.17	8.46	43.5	4.74	8.82	8.2	43.2	0.16
CCn1c(-c2nonc2N)nc2cnc(Oc3cccc(NC(=O)c4ccc(OCCN5CCOCC5)cc4)c3)cc21	8.24	1.29	4.43	10.4	50.5	3.45	13.3	3.73	21	1.17	11	-1.22	-0.7	-3.59	6.37	3.34	1.77	0.47	10.4	-0.49
Cc1ccc(C(=O)NC2CCCCC2)cc1-c1ccc(C(=O)NCC2CC2)cc1	2.82	1.51	1.5	1.92	2.41	1.78	2.58	0.32	-0.44	0.34	0.99	1.33	-0.83	0.53	-0.89	3.98	1.55	-0.39	0.56	1.02
CS(=O)(=O)CCN(CC#N)Cc1ccc(-c2ccc3ncnc(Nc4ccc(OCc5cccc(F)c5)c(Cl)c4)c3c2)o1	-0.24	0.8	-0.12	3.85	8.4	1.32	5.64	2.33	11.5	-0.92	-1.1	-0.15	-0.89	2.68	5.37	1.91	1.52	-1.56	-0.76	-4.12
COC(=O)Nc1nc2cc(Oc3ccc(NC(=O)Nc4cccc(C(=O)O)c4)cc3)ccc2[nH]1	3.98	-0.3	1.97	-0.21	0.37	-0.48	8.3	0.28	3.85	-2.31	0.87	0.9	1.66	-0.77	11.2	1.36	4.11	-0.3	0.62	-4.42
O=C1NC(=O)C(c2cccc(Cl)c2)=C1Nc1ccc(O)c(Cl)c1	18.6	2.36	17.3	0.77	6.85	0.35	7.25	0.54	1.96	0.55	16.3	1.02	0.49	2.04	6.07	1.35	-1.03	1.35	3.87	0.87
Cc1nnc(-c2ccc(C)c(-c3ccc(C(=O)Nc4cccc(C#N)c4)cc3)c2)o1	4.82	0.41	1.13	-0.46	6.64	1.54	4.88	0.9	3.32	-1.11	0.87	0.45	4.14	2.07	6.42	2.78	4.43	-0.05	0.66	0.29
COC(=O)Nc1nc2cc(Oc3cccc(NC(=O)Nc4cc(C(F)(F)F)ccc4F)c3)ccc2[nH]1	1.94	1.07	2.15	-0.49	1.36	1.02	1.01	3.02	-0.05	0.89	0.86	0.12	0.57	2.73	2.22	-0.89	-1.83	-0.25	0.39	-0.3
CS(=O)(=O)Nc1ccc(N/C=C2\C(=O)Nc3ccccc32)cc1	16.1	3.29	18.9	-1.64	20.9	-0.49	-0.33	0.01	5.59	2.67	15.6	0.59	0.59	4.32	31.5	-3.81	5.2	0.18	0.04	-0.01
COc1cc2ncn(-c3cc(O[C@H](C)c4ccccc4Cl)c(C(N)=O)s3)c2cc1OC	37.2	4.58	32	4.94	23.7	3.54	11.9	3.53	11.8	2.26	17.8	1.62	5.27	3.66	6.72	6.57	12.9	1.15	3.93	0.26
CCN1CCC(CC(=O)Nc2n[nH]c3nc(-c4cccs4)c(Br)cc23)CC1	-0.75	0.08	0.81	-1.63	0.98	42	76.6	2.95	28.2	0.07	0.15	-0.58	-1.17	2.37	5.36	-4.86	-3.7	0.1	3.88	0.19
[O-][S+]1CCN(Cc2ccc(-c3ccc4ncnc(Nc5ccc(OCc6ccccc6)c(F)c5)c4c3)o2)CC1	1.39	0.67	1.47	2.88	1.82	2.24	4.41	1.32	9.37	-1.34	0.88	-0.22	-1.35	1.18	-5.45	2.22	0.5	0.8	0.1	-0.49
c1cnn2ncc(-c3ccnc(Nc4ccc5c(c4)OCCO5)n3)c2c1	24.8	3.11	16.4	11.6	51.6	3.95	14.5	4.36	25.9	0.05	14.3	-0.33	0.82	5.46	27.6	7.04	17.1	0.98	7.95	0.25
CCn1c(-c2nonc2N)nc2cncc(C(=O)N3CCNCC3)c21	7.99	2.3	1.48	6.1	9.51	2.42	2.99	1.78	0.78	2.18	2.03	-1.71	-0.89	3.09	4.51	8.34	7.28	0.31	2.05	-0.98
CNC(=O)c1cncc(/C=C/c2c(Cl)cccc2Cl)c1	3.1	1.49	3.08	6.04	14.7	1.63	6.73	3.42	16.3	1	2.64	-1.52	-0.36	0.96	8.72	4.13	4.55	-0.49	1.79	-3.71
CS(=O)(=O)CCNCc1ccc(-c2ccc3ncnc(Nc4ccc(OCc5cccc(F)c5)c(C(F)(F)F)c4)c3c2)o1	-2.72	1.59	-0.39	4.21	3.14	3.81	9.5	3.07	10.4	2.7	-0.27	-0.62	0.4	5.41	4.1	4.72	4.64	1.03	1.08	0.19
COc1cc2ncn(-c3cc(OCc4ccccc4C(F)(F)F)c(C(N)=O)s3)c2cc1OC	21.5	5.05	18.4	5.92	10.3	2.99	7.06	2.21	7.89	2.29	12.2	-0.15	0.3	6.17	8.75	5.36	6.56	-0.79	2.8	-3.6
CCn1c(-c2nonc2N)nc2c(C#CC(C)(C)O)nc(CN3CCCC3)cc21	15.4	3.5	7.13	1.68	5.55	-0.28	0.88	-0.06	1.84	3.94	10	0.49	1.59	2.9	2.56	-2.3	-1.9	0.28	-0.73	0.26

Source: ChEMBL document CHEMBL1961873, “Compounds: GSK PKIS; Assays: Nanosyn kinase panel” (2012)
